Values without a mark were called inactive. Calls of active or inactive are those of the source.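 Rule for the calls: active = thallium flux through the channel raised or lowered by more than 3 SD from vehicle-only wells, actives on both sides; inactive = the rest.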
What was measured:
Assay in all cases: BK channel mutant inhibitors and activators – cell-based, U2OS BacMam, thallium flux, beta subunits, selectivity assay, profiling panel (AID 1259406);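 note: initial slope of Thallos dye fluorescence rise after thallium is added; log ratio against the mean of 0.3% DMSO vehicle wells on the same plate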
F380Y/beta2Delta = settings: U2OS BacMam BK variants, at 30 µM
F380Y/beta4 = settings: U2OS BacMam BK variants, at 30 µM
[1] = molecular target: Calcium-activated potassium channel subunit alpha-1 (Homo sapiens) + Leucine-rich repeat-containing protein 26 (Homo sapiens) (UniProt Q12791+Q2I0M4); settings: U2OS BacMam BK variants, F380Y/Slo1WT/gamma1, at 30 µM
R275C = settings: U2OS BacMam BK variants, at 30 µM
R275C/beta1 = settings: U2OS BacMam BK variants, at 30 µM
R275C/beta2Delta = settings: U2OS BacMam BK variants, at 30 µM
R275C/beta4 = settings: U2OS BacMam BK variants, at 30 µM
R275C/Slo1WT/beta2 = settings: U2OS BacMam BK variants, at 30 µM

Calcium-activated potassium channel subunit alpha-1 (Homo sapiens) + Leucine-rich repeat-containing protein 26 (Homo sapiens), sequence (Q2I0M4 whole entry, looked up, one chain of several): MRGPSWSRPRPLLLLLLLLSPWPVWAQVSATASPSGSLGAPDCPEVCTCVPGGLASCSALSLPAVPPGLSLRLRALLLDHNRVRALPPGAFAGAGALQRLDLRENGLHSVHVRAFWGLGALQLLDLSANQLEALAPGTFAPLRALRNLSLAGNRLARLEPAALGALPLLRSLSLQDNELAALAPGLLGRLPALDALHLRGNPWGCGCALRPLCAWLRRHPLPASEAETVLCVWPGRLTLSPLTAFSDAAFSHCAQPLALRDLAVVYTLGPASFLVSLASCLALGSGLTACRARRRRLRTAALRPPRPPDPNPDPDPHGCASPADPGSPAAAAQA

Compound | log fold change Tl+ flux (F380Y/beta2Delta) | log fold change Tl+ flux (F380Y/beta4) | log fold change Tl+ flux [1] | log fold change Tl+ flux (R275C) | log fold change Tl+ flux (R275C/beta1) | log fold change Tl+ flux (R275C/beta2Delta) | log fold change Tl+ flux (R275C/beta4) | log fold change Tl+ flux (R275C/Slo1WT/beta2)
CC(=O)Nc1ccc(CC(=O)O)cc1 | -0.0235 | -0.0309 | -0.0302 | -0.0367 | -0.0357 | -0.0277 | -0.0244 | -0.00738
COC(=O)C1=C(C)NC(C)=C(C(=O)OCC(C)C)C1c1ccccc1[N+](=O)[O-] (stereo not given) | 0.514 (active) | 0.853 (active) | 0.622 (active) | 0.676 (active) | 0.741 (active) | 0.206 (active) | 1.13 (active) | 1.07 (active)
C#C[C@]1(O)CC[C@H]2[C@@H]3CCc4cc(OC)ccc4[C@H]3CC[C@@]21C | -0.0353 | 0.0115 | -0.0403 | -0.0453 | 0.019 | -0.00738 | 0.00852 | -0.04
CC(C)NCC(O)COc1ccc(CCOCC2CC2)cc1 (stereo not given) | 0.0281 | 0.0205 | -0.00804 | 0.0179 | 0.00923 | -0.0652 | -0.0167 | -0.00955
CN(C)CC[C@@H](c1ccc(Cl)cc1)c1ccccn1 | 0.0413 | 0.0471 | -0.00445 | -0.0353 | 0.0461 | 0.00905 | 0.0349 | 0.0166
Nc1[nH]c(=O)ncc1F | 0.0238 | 0.00948 | 0.00877 | 0.0013 | -0.0522 | 0.00516 | -0.00411 | -0.0674
COc1cc2nc(N3CCN(C(=O)C4CCCO4)CC3)nc(N)c2cc1OC (stereo not given) | -0.00319 | 0.00186 | -0.0172 | 0.0113 | -0.0224 | -0.0771 | -0.0968 | -0.0619
CCN1CCN(c2cc3c(cc2F)c(=O)c(C(=O)O)cn3C2CC2)CC1 | -0.0171 | 0.015 | 0.00572 | -0.0438 | 0.0122 | 0.0322 | 0.0288 | 0.165 (active)
OCCOCCN1CCN(C2=Nc3ccccc3Sc3ccccc32)CC1 | 0.0505 | 0.186 (active) | 0.0336 | -0.011 | 0.15 (active) | 0.106 (active) | 0.142 (active) | -0.027
CCOC(=O)O[C@]1(C(=O)OCCl)CC[C@H]2[C@@H]3CCC4=CC(=O)C=C[C@]4(C)[C@H]3[C@@H](O)C[C@@]21C | -0.0465 | 0.0515 | 0.0345 | -0.0297 | 0.0209 | 0.00232 | 0.00823 | 0.00305
O=C(O)/C=C/c1ccc(Cn2ccnc2)cc1 | -0.0133 | 0.00948 | -0.0199 | 0.0013 | 0.0161 | 0.00561 | -0.0096 | 0.0187
CCCc1nc(C)c2c(=O)[nH]c(-c3cc(S(=O)(=O)N4CCN(CC)CC4)ccc3OCC)nn12 | 0.0398 | 0.0304 | 0.0127 | -0.0462 | 0.019 | 0.017 | -0.00355 | 0.00306
Cc1[nH]c(=O)c(C#N)cc1-c1ccncc1 | -0.015 | -0.0201 | 0.0127 | -0.0168 | -0.000763 | 0.0393 | 0.0209 | 0.0443
O=C(O)CCNC(=O)c1ccc(N=Nc2ccc(O)c(C(=O)O)c2)cc1 | -0.00246 | 0.0201 | 0 | -0.0367 | 0.0608 | 0.0174 | 0.00146 | 0.0188
Nc1nc2c(ncn2CCC(CO)CO)c(=O)[nH]1 | -0.015 | -0.0159 | -0.013 | 0.00432 | 0.00335 | 0.0147 | -0.0144 | -0.0115
